Measured values reported in PubChem BioAssay (NCI).
Compounds without any hit were thinned out: in the full panel of roughly 83,000, 20% have a hit.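 Cell lines were cultured in 96-well plates, exposed to a single compound concentration, and assessed for percent growth 48 hours later.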 A number with no mark means an inactive call. Calls of active or inactive are those of the source. How the source made its calls: active means growth percent below 10; inactive means the rest.

Legend:
Experiment in all cases: NCI-60 one-dose screen, 48 h (100 = growth as untreated, 0 = no growth, -100 = all killed)
Conditions in all cases: 10 µM
HCT-15 colon = tested on: HCT-15 colon
HT29 colon = tested on: HT29 colon
SNB-75 CNS = tested on: SNB-75 CNS
SNB-19 CNS = tested on: SNB-19 CNS
U251 CNS = tested on: U251 CNS
PC-3 prostate = tested on: PC-3 prostate
SK-MEL-5 melanoma = tested on: SK-MEL-5 melanoma
UACC-62 melanoma = tested on: UACC-62 melanoma
LOX IMVI melanoma = tested on: LOX IMVI melanoma
SK-MEL-28 melanoma = tested on: SK-MEL-28 melanoma

Row | SMILES | growth (HCT-15 colon) | growth (HT29 colon) | growth (SNB-75 CNS) | growth (SNB-19 CNS) | growth (U251 CNS) | growth (PC-3 prostate) | growth (SK-MEL-5 melanoma) | growth (UACC-62 melanoma) | growth (LOX IMVI melanoma) | growth (SK-MEL-28 melanoma)
1 | COc1ccc(-c2cc(C(=O)N=Nc3c(O)[nH]c4ccc(F)cc34)c3ccccc3n2)cc1 | 21.5% | 61.9% | 84.6% | 44.1% | 7.34% (active) | 76.6% | 72.4% | 81.4% | 24.1% | 81.1%
2 | COc1ccc(-c2nc(S(=O)(=O)c3ccc(C)cc3)c(S(=O)(=O)CC(=O)N(C)Cc3ccccc3)o2)cc1 | -39.6% (active) | 8.42% (active) | 78.7% | 72.1% | 23.6% | 63.7% | 78.4% | 46.7% | -91.1% (active) | 64.8%
3 | CN1CCN(c2ccc(Nc3nc(N4CCN(S(=O)(=O)c5ccc(F)cc5)CC4)c4sccc4n3)cc2)CC1 | -79.8% (active) | -63.1% (active) | -97.9% (active) | -98.1% (active) | -98.5% (active) | -18.4% (active) | -100% (active) | -93.3% (active) | -91.7% (active) | -95.4% (active)
4 | COc1ccc(C(=O)Nc2sc3c(c2C#N)CCC(=O)C3)cc1C(F)(F)F | -69.8% (active) | -31.4% (active) | -15.2% (active) | -5.9% (active) | 3.33% (active) | 8.45% (active) | -92.2% (active) | -25.5% (active) | -15% (active) | -12.6% (active)
5 | COc1cc2c3c(n(CCCN4CCOCC4)c(=O)c2cc1OC)-c1nc2c(cc1C3=O)OCO2 | 41.5% | 7.3% (active) | 49.9% | 15% | -18.9% (active) | 43.6% | -6.78% (active) | -8.82% (active) | -76.6% (active) | 66.1%
6 | COc1ccc(CN2[C@H](C(=O)NCc3ccc(C(=O)NO)cc3)Cc3c([nH]c4ccccc34)[C@H]2C2CC2)cc1 | 44.4% | 39.7% | 74.5% | 63.4% | 47.9% | 54.6% | 67.3% | 20.9% | 35.1% | 43.7%
7 | Cc1noc2c(Cc3ccc([N+](=O)[O-])cc3)nn(CC(=O)N/N=C/c3ccc(Cl)cc3)c(=O)c12 | 80.5% | 62.3% | 44.9% | 42.2% | 12.7% | 59.5% | 88.4% | 65.3% | 40.7% | 69.9%
8 | CC1=C2C(=C[C@@](C)(CO)[C@@H]2O)/C(=N\N)[C@](C)(O)C12CC2 | -17.1% (active) | -11% (active) | -85.1% (active) | -16% (active) | 12% | 6.9% (active) | -61.1% (active) | -81.7% (active) | -64.3% (active) | -67.2% (active)
9 | O=C(CNc1nc(-c2ccccc2)cs1)Nc1ccc([N+](=O)[O-])cc1 | -23.5% (active) | -44.9% (active) | 87.6% | 38.3% | 9.22% (active) | 33.7% | -69.3% (active) | 9.93% (active) | -19.5% (active) | -6.86% (active)
10 | Brc1ccc(N/N=C/c2c[nH]c3ccccc23)nc1 | 8.57% (active) | 14% | 26.7% | 43.9% | 19.9% | 20% | 51.8% | 54.8% | -2.43% (active) | 63.6%
11 | O=C1Nc2cc(-c3ccc(NC(=O)c4cccs4)cc3)ccc2/C1=C/c1ccc[nH]1 | 47.6% | 71.1% | 138% | 87.1% | 65.9% | 65.6% | 63.6% | 80.8% | 55.7% | 101%
12 | O=C1Nc2cc(Cl)ccc2/C1=C/c1cccc(OCc2ccc(Br)cc2F)c1 | 5.07% (active) | 5.13% (active) | -0.373% (active) | 28.6% | -1.12% (active) | 19.3% | -6.52% (active) | 8.35% (active) | -45.9% (active) | 36.4%
13 | COc1ccc(/C=N/N=C(\C)c2ccc3c(c2)Nc2ccccc2S3)cc1O | 29.8% | 85.3% | 66% | 63.7% | 64.5% | 45.4% | -23.5% (active) | 58.9% | 21% | 60.9%
14 | O=C1NC(=NC23CC4CC(CC(C4)C2)C3)N/C1=C\c1ccc2ncoc2c1 | 0.0072% (active) | 4.66% (active) | -8.6% (active) | 6.88% (active) | 10% | 5.37% (active) | 1.95% (active) | -71.4% (active) | 0.372% (active) | -18.6% (active)
15 | Cc1cccc(-c2nc(Nc3ccccc3C(=O)O)c3ccccc3n2)c1 | 14.3% | 39.7% | 55.3% | 21.2% | 26.6% | 29.5% | 6.01% (active) | 28% | 36.4% | 50%
16 | CO[C@@H]1CSSC1Cn1nc(-c2ccc(Oc3ccccc3)cc2)c2c(N)ncnc21 (stereo not given in full) | 37.2% | 28.5% | 97.9% | 69.1% | 49.5% | 43.6% | 7.95% (active) | -53.9% (active) | 39.4% | -34.4% (active)
17 | Cc1ccc2nc(COc3ccc(C(=O)NNC(=S)NC(=O)c4ccccc4)cc3)[nH]c2c1 | 14.9% | 43.6% | 41.6% | 52.4% | 43.3% | 50.2% | 46.1% | 51.9% | 34% | 55.6%
18 | O=C(Nc1cccc([N+](=O)[O-])c1)Nc1cccc([N+](=O)[O-])c1 | 62.7% | 87.3% | 90.5% | 81.7% | 88.7% | 52% | 69.6% | 68.5% | 87.7% | 88.7%
19 | COC1=C[C@]23CCC(=O)N2CCc2cc4c(cc2[C@@H]3[C@@H]1OC(=O)CCCC(C)C)OCO4 | 23.1% | 32.2% | 120% | 28% | 43.3% | 42.5% | 25.9% | 61% | 7.89% (active) | 64.4%
20 | CCN1CCN(c2ccc(NC(=O)Nc3ccc4c(c3F)CCN4c3ccnc(C(=O)NC)c3)cc2C(F)(F)F)CC1 | -91.1% (active) | -79% (active) | -80.8% (active) | -84.3% (active) | -93.8% (active) | 23.4% | -100% (active) | 95.8% | -99.9% (active) | -83.6% (active)
21 | O/N=C(\CSc1nnc(-c2c[nH]c3ccccc23)n1-c1ccccc1)c1ccc(Cl)cc1 | -48.1% (active) | 4.47% (active) | 48% | 17.4% | 30.5% | -38% (active) | 21.2% | -43.2% (active) | -89.3% (active) | 21.2%
22 | O=C(c1ccc(O)cc1)C1[C@H](c2ccccc2Br)[C@@H](c2ccccc2)NC12C(=O)Nc1ccc(Br)cc12 (stereo not given in full) | 36.8% | 26.8% | 31.5% | 53.4% | 26.5% | 23.3% | 56.9% | 42.3% | 15.8% | 77.7%
23 | Cc1ccc(S(=O)(=O)c2nc(-c3ccccc3)oc2S(=O)(=O)CC(=O)N2CCCC2)cc1 | -78.2% (active) | -81.7% (active) | 14.7% | 68.2% | -77.5% (active) | 4.7% (active) | 26.5% | -85.4% (active) | -91.3% (active) | -100% (active)
24 | COc1cccc(-c2ccnc(/N=C(\N)Nc3ccc(S(=O)(=O)Nc4nc(C)cc(C)n4)cc3)n2)c1 | 104% | 106% | 77.5% | 101% | 101% | 91.2% | 99.6% | 102% | 85.8% | 112%
25 | COc1cc(NC(=O)c2cc(-c3ccc(F)cc3F)ccc2O)cc(OC)c1OC | 41.1% | 110% | 40.9% | 31.1% | 32.6% | 21.9% | -15.7% (active) | 0.606% (active) | 55.3% | 25%
26 | O=C(Cc1ccc2c(c1)CN(C1CCC(=O)NC1=O)C2=O)NCCc1ccccc1 (stereo not given) | -0.692% (active) | 31.3% | 1.96% (active) | 15.6% | 67.8% | 11.9% | -54.2% (active) | 53.7% | 81.2% | 37.4%
